From PubChem
HT1080 IDH1KD tx – qHTS for induction of synthetic lethality in tumor cells producing 2HG: qHTS for the HT-1080-IDH1KD cell line; AID 686971, 2013; Potency, µM (highest dose often 46.1 µM), inactives show at the top dose activity, negative = toxicity, actives largely listed as cytotoxic; HT-1080 IDH1 knockdown viability, ATP luminescence, 48 h; hit rate 2% among 360,000;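 further: potency means the concentration at half of the fitted maximal effect; 0% = DMSO wells and -100% = cell-free medium wells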
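In this qHTS, HT-1080 cells depleted of IDH1 are exposed for 48 h at 37 °C to compound titrations. Toxicity is scored from CellTiter-Glo luminescence, with DMSO as full viability and medium alone as none.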
ELG1 DNA repair – qHTS screen for small molecules that inhibit ELG1-dependent DNA repair in human embryonic kidney (HEK293T) cells expressing luciferase-tagged ELG1; Potency, µM (top dose mostly 46.1 µM), without a hit: at the highest dose activity change, negative = inhibition, hits mostly inhibitors; hit rate 2.3% among 330,000; AID 504467, 2011; HEK293T ELG1-luciferase reporter, luminescence, 16 h; DNA damage induced by 5-fluorouridine; further: potency means the concentration at half of the fitted maximal effect; nearly all actives have a fitted effect of over 55% in size
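Reporter activity after DNA damage by 5-fluorouridine is monitored. Compound-treated cells incubate 16 hr at 37 °C, then ONE-Glo is added for 30 min before luminescence reading.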
IL-1B inflam inh – qHTS for Inhibitors of Inflammasome Signaling: IL-1-beta AlphaLISA Primary Screen; AID 743279, 2014; activity change, % at 57.5 µM; THP-1 LPS/ATP IL-1B secretion, AlphaLISA, 16 h; hits give low values; hit rate 4.7% among 360,000; in the data active means activity change below about -50%; inconclusive means mostly about -30% to -49%
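Secreted IL-1B measured by AlphaLISA bead assay after 16 h compound exposure of THP-1 cells; compounds (final up to 57.5 uM) added 1 h before LPS (250 ng/mL) and ATP (1.25 mM) stimulation; lower signal means less secretion.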
HT1080NT lethal – qHTS for induction of synthetic lethality in tumor cells producing 2HG: qHTS for the HT-1080-NT fibrosarcoma cell line; AID 686970, 2013; hit rate 1.6% among 360,000; HT-1080-NT fibrosarcoma viability, CellTiter-Glo ATP luminescence, 48 h; Potency, µM (series often up to 46.1 µM), for inactives: at the highest dose activity, negative = less viability, most hits filed as cytotoxic;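 further: NT is the 2HG producing partner of a matched IDH1 knockdown line; potency means the concentration at half of the fitted maximal effect; 0% = DMSO-treated cells and -100% = media-only wells without cells; nearly all actives have a fitted effect of over 55% in size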
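Compounds were tested in concentration-response format on HT-1080-NT cells for 48 hours at 37 degrees C. Cell viability came from CellTiter-Glo luminescence; curves were classified by r2, response magnitude and activity.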
DT40 TDP1 no CPT – qHTS for Inhibitors of human tyrosyl-DNA phosphodiesterase 1 (TDP1): qHTS in cells in absence of CPT; hit rate 15% among 420,000; AID 686978, 2013; Potency, µM (top dose mostly 46.2 µM), for inactives: at the top dose activity change, negative = growth inhibition, actives largely listed as inhibitors; DT40 Tdp1-/- hTDP1 cells, no CPT, ATP luminescence, 48 h; further: potency means the concentration at half of the fitted maximal effect; nearly all actives have a fitted effect of over 55% in size
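Readout: luminescence from CellTiter-Glo after 30 min in the dark at RT. Cells: DT40 Tdp1-/- with stable hTDP1, 400/well. Exposure: compounds alone, ≥48 hr, 37 °C.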
DT40 TDP1 CPT – qHTS for Inhibitors of human tyrosyl-DNA phosphodiesterase 1 (TDP1): qHTS in cells in presence of CPT; chicken DT40 Tdp1-/-;hTDP1 cells + 20 nM CPT, ATP luminescence, 48 h; Potency, µM (top dose mostly 46.2 µM), for inactives: at the top dose activity change, negative = growth inhibition, usual class: inhibitors; hit rate 12% among 420,000; AID 686979, 2013; further: potency means the concentration at half of the fitted maximal effect; nearly all actives have a fitted effect of over 55% in size
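Chicken DT40 Tdp1-/- cells complemented with human TDP1, 400 cells/well, exposed to compounds plus 20 nM camptothecin for at least 48 h at 37 C; viability read as ATP content by CellTiter-Glo luminescence.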
Numbers without * were called inactive; [ ] = another dose, or the depositor's remark. In the library only some 19% were active in any assay of this set; here they are far more common. Unless noted, the call rests on the fitted dose curve; in most records, active means well fitted curve in the direction sought with a large enough effect; inconclusive means small, poorly fitted or top-dose-only effect, or another doubt; inactive means no such curve, though single readings can be large; an effect the other way counts as inactive or inconclusive. Unless noted, on the % scale 0 is the no-effect control and ±100 the full control effect.

Results for Cc1nc(CC(=O)NCC2Cc3cc(F)cc(-c4ccc(F)c(C)c4)c3O2)cs1 (centres undefined) ?
DT40 TDP1 no CPT: 13µM*; DT40 TDP1 CPT: 6.7%[9.04 µM]

Results for COCCn1c(SCC(=O)NC(=O)NCc2ccccc2)nc2ccccc21 ?
HT1080 IDH1KD tx: -9.0%; ELG1 DNA repair: 0.0%; IL-1B inflam inh: -21.4; HT1080NT lethal: -3.8%; DT40 TDP1 no CPT: inconclusive; DT40 TDP1 CPT: inconclusive

What do the screens show for `O=C(NCc1ccccc1)C(c1cc2ccccc2o1)n1c(=O)c(-c2ccccc2)nc2ccccc21` (centres undefined)?
HT1080 IDH1KD tx: -1.6%; IL-1B inflam inh: 11.9; HT1080NT lethal: 2.3%; DT40 TDP1 no CPT: 13µM*; DT40 TDP1 CPT: 14.6µM*

What do the screens show for `Cc1cc(-n2c(SCC(=O)NCc3ccccc3)nc3ccsc3c2=O)ccc1Cl`?
DT40 TDP1 no CPT: inconclusive; DT40 TDP1 CPT: 16.4µM*

How did COc1ccccc1CNC(=O)C/C(C)=N/NC(=O)COc1ccc(C)cc1Br do in these assays?
HT1080 IDH1KD tx: -13.9%; ELG1 DNA repair: -26.1%; IL-1B inflam inh: 24.6; HT1080NT lethal: inconclusive; DT40 TDP1 no CPT: 11.6µM*; DT40 TDP1 CPT: 11.6µM*

Results for O=c1c2ccc(F)cc2sn1-c1ccccc1 ?
HT1080 IDH1KD tx: inconclusive; IL-1B inflam inh: -105.9*; HT1080NT lethal: -24.6%; DT40 TDP1 no CPT: 2.91µM*; DT40 TDP1 CPT: 2.59µM*

What do the screens show for `Cc1cccc(NC(=O)Cn2c(=O)n(Cc3ccccc3)c(=O)c3sc4ccccc4c32)c1`?
DT40 TDP1 no CPT: -17.9%; DT40 TDP1 CPT: -13.0%

How did Clc1ccc2ccc3cccnc3c2n1 do in these assays?
HT1080 IDH1KD tx: 3.5%; ELG1 DNA repair: 7.0%; IL-1B inflam inh: -5.9; HT1080NT lethal: -0.8%; DT40 TDP1 no CPT: inconclusive; DT40 TDP1 CPT: inconclusive

How did COc1ccccc1N1CCN(C(=O)Cn2cnc3onc(-c4ccc(F)cc4)c3c2=O)CC1 do in these assays?
DT40 TDP1 no CPT: 23.1µM*; DT40 TDP1 CPT: inconclusive

What do the screens show for `CCOc1ccc(N(C(=O)c2snc(C(N)=O)c2N)C(C(=O)NC2CCCC2)c2ccncc2)cc1` (centres undefined)?
HT1080 IDH1KD tx: -15.7%; ELG1 DNA repair: 0.4%; IL-1B inflam inh: 19.9; HT1080NT lethal: -20.7%; DT40 TDP1 no CPT: -15.6%; DT40 TDP1 CPT: 3.7%

How did O=C(c1ccc(CSc2nc3ccncc3n2Cc2ccccc2F)cc1)N1CCCCCC1 do in these assays?
DT40 TDP1 no CPT: 25.9µM*; DT40 TDP1 CPT: inconclusive

Results for CN(C)CCN1CCN(C2CN(Cc3cn(Cc4ccc(Cl)cc4)nn3)S(=O)(=O)C2)CC1 (centres undefined) ?
HT1080 IDH1KD tx: 20.4%; IL-1B inflam inh: 0.0; HT1080NT lethal: 12.3%; DT40 TDP1 no CPT: -1.9%; DT40 TDP1 CPT: -5.3%

How did O=C(CNC(=O)c1ccc(Cl)c([N+](=O)[O-])c1)NCC1CCCO1 (centres undefined) do in these assays?
HT1080 IDH1KD tx: -13.1%; ELG1 DNA repair: 3.8%; IL-1B inflam inh: -5.2; HT1080NT lethal: 5.7%; DT40 TDP1 no CPT: -29.0%; DT40 TDP1 CPT: inconclusive

Results for CCN(c1ccccc1)S(=O)(=O)c1ccc(Cl)c(C(=O)NC2CCN(Cc3ccccc3)CC2)c1 ?
HT1080 IDH1KD tx: -12.9%; IL-1B inflam inh: -21.2; HT1080NT lethal: -11.9%; DT40 TDP1 no CPT: 6.51µM*; DT40 TDP1 CPT: 9.2µM*

How did COc1ccc(CCNC(=O)CNS(=O)(=O)c2ccc(Cl)cc2)cc1 do in these assays?
HT1080 IDH1KD tx: 3.4%; IL-1B inflam inh: 0.0; HT1080NT lethal: 8.2%; DT40 TDP1 no CPT: inconclusive; DT40 TDP1 CPT: -4.8%

How did CCc1ccc(CNC(=O)CC2C(=O)NCCN2Cc2ccccc2F)nc1 (centres undefined) do in these assays?
HT1080 IDH1KD tx: -16.2%; ELG1 DNA repair: -0.6%; IL-1B inflam inh: 9.7; HT1080NT lethal: 2.0%; DT40 TDP1 no CPT: 5.17µM*; DT40 TDP1 CPT: -17.9%

How did CC(CCN1CCN(c2ccccc2)CC1)c1ccccc1 (centres undefined) do in these assays?
HT1080 IDH1KD tx: 3.1%; ELG1 DNA repair: -20.6%; IL-1B inflam inh: 12.4; HT1080NT lethal: -4.9%; DT40 TDP1 no CPT: inconclusive; DT40 TDP1 CPT: 5.1%

Results for CCN1CCN(c2cc(C)c3cc(NC(=S)NCc4cccs4)ccc3n2)CC1 ?
HT1080 IDH1KD tx: -1.0%; ELG1 DNA repair: -12.6%; IL-1B inflam inh: -1.6; HT1080NT lethal: -8.6%; DT40 TDP1 no CPT: 20.6µM*; DT40 TDP1 CPT: inconclusive

What do the screens show for `CCc1ccc(NS(=O)(=O)c2ccc(OC)c3ncccc23)cc1`?
HT1080 IDH1KD tx: -14.6%; ELG1 DNA repair: 5.7%; IL-1B inflam inh: 27.3; HT1080NT lethal: -14.6%; DT40 TDP1 no CPT: -5.7%; DT40 TDP1 CPT: inconclusive

How did CNc1ccc(C=O)cc1Cl do in these assays?
DT40 TDP1 no CPT: -2.6%; DT40 TDP1 CPT: -0.8%

How did CC(=O)N1CCN(C2=NC(=O)/C(=C/c3ccc(OS(=O)(=O)c4ccccc4)cc3)S2)CC1 do in these assays?
HT1080 IDH1KD tx: -2.1%; ELG1 DNA repair: inconclusive; IL-1B inflam inh: 0.0; HT1080NT lethal: -5.5%; DT40 TDP1 no CPT: inconclusive; DT40 TDP1 CPT: 20.6µM*

How did Cc1ccc(N(Cc2ccccc2)C(=O)c2ccc(C)c(S(=O)(=O)N3CCOCC3)c2)cc1 do in these assays?
HT1080 IDH1KD tx: -23.6%; ELG1 DNA repair: inconclusive; IL-1B inflam inh: 5.4; HT1080NT lethal: -16.4%; DT40 TDP1 no CPT: inconclusive; DT40 TDP1 CPT: inconclusive

What do the screens show for `CC(C)C1C(c2ccccc2)NC(c2ccccc2)CC1(O)c1ccc(F)cc1` (centres undefined)?
HT1080 IDH1KD tx: inconclusive; ELG1 DNA repair: inconclusive; IL-1B inflam inh: 0.0; HT1080NT lethal: inconclusive; DT40 TDP1 no CPT: 14.6µM*; DT40 TDP1 CPT: inconclusive
